# Screens as filed in PubChem BioAssay.
# TCR activator: activators of T cell receptors; 330,000 tested, under 10 active; primary human leukocytes, anti-CD3, IL-2 HTRF, 48 h; Potency, µM (highest dose often 9.22 µM), for inactives: top-dose activation of IL-2 secretion, most hits filed as activators; AID 504894; also: % of control where 0% means no effect
#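 Readout: HTRF IL-2, Eu-cryptate/d2 antibody pair, 320nm excitation, 665nm emission. Stimulus: a-CD3 beads, no co-stimulation. Cells: primary human leukocytes. Exposure: 48 hr with compound.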
# GRP78 ERSR act: inducers of ER stress response in human glioma cells; U87-MG GRP78 promoter luciferase reporter, 16 h; Potency, µM, inactives show at the highest dose activation, most hits filed as activators; hit rate 0.02% among 420,000; AID 602332; also: potency is read from the fitted curve at half-maximal effect; series mostly up to about 76 µM; % of control where 0% means no effect; nearly all actives have a fitted effect of over 35% in size
#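 Stably transfected U87-MG glioma cells carrying a GRP78-based luciferase sensor; 16 h compound incubation. Luminescence end-point read 10 min after Bright-Glo addition at room temperature.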
# Mito fusion yeast: mitochondrial division inhibition or fusion activation | S. cerevisiae fusion-defective mutant growth rescue, CellTiterGlo 48 h | Potency, µM (top dose mostly 46.1 µM), without a hit: top-dose growth rescue (activation), hits mostly activators | hit rate 0.23% among 320,000 | AID 485298; also: potency is read from the fitted curve at half-maximal effect; % of control where 0% means no effect; nearly all actives have a fitted effect of over 45% in size
#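 Read-out: ATP-based luminescence (CellTiterGlo, 10 min ambient) reporting growth of fusion-defective ts yeast after 48 hours at 37C on glycerol/ethanol YPEG medium in the presence of compound.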
# MBNL1-CUG inh: inhibitors of human MBNL1 binding to CUG repeat RNA; TR-FRET MBNL1-His/biotin-(CUG)12 binding, 665/545 ratio; Potency, µM (highest dose often 57.5 µM), for the others: at the top dose activity change, negative = inhibition, hits mostly inhibitors; Q9NR56; hit rate 0.036% among 280,000; active = well fitted inhibition curve with a large enough effect in the signal ratio, with a control signal flat, not every such curve was filed as active; inconclusive = small, poorly fitted or top-dose-only effect, or effect the other way, or a change in a side signal; inactive = no such curve, though single readings can be large or run the other way; the % refers to the signal ratio; also: potency is read from the fitted curve at half-maximal effect; % is scaled to controls: 0 for no effect and ±100 for the full control effect
#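 Ratiometric TR-FRET (665 over 545 nm, excitation 340 nm) tracks disruption of MBNL1-His/biotin-(CUG)12 complex after 60 min at room temperature, with compounds at 92 nM to 58 uM final.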
# A-T KAP1 phos: potential ataxia-telangiectasia treatment; F2112 A-T fibroblasts, KAP-1 phosphorylation AlphaLISA; neocarzinostatin DNA damage 30 min before lysis; Potency, µM (series often up to 57.5 µM), without a hit: top-dose activation, hits mostly activators; hit rate 0.19% among 320,000; also: potency is read from the fitted curve at half-maximal effect; % of control where 0% means no effect; nearly all actives have a fitted effect of over 45% in size
#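 ATM-like activity read as KAP-1 phosphorylation via AlphaLISA donor/acceptor antibody pairs after lysis and 6 hr at 25C. Cells were ATM-null patient fibroblasts (F2112, hTERT), dosed 60 min, then exposed to the DSB inducer NCS for 30 min.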
# ClpP mod: qHTS Assay for Activators of ClpP; purified B. subtilis ClpP, FRET peptide cleavage, 20 min; hit rate 1.9% among 340,000; Potency, µM (series often up to 57.5 µM), inactives show at the highest dose activity change, negative = active; active = well fitted falling curve with a large enough effect; inconclusive = small, poorly fitted or top-dose-only effect; inactive = no such curve, though single readings can be large or run the other way; also: potency is read from the fitted curve at half-maximal effect; the source files actives as falling curves though it sought activators and does not explain the sign; nearly all actives have a fitted effect of over 65% in size
#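 FRET quenching reversal measured ClpP activation: 10 microg/mL B. subtilis ClpP at pH 8 with the FRET-FV decapeptide, read at 430 nm after 320 nm excitation. The 20-min minus 0-min signal was scaled between DMSO/no-enzyme wells and ADEP (5.8 microM final).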
# * marks the source's active call; other numbers are inactive results; ? = inconclusive; / = no result shown; ! = a repeat was not active; [ ] = another dose, or the depositor's remark. This is a sample that favours compounds with a hit; in the whole collection about 1.8% have one here. Unless noted, calls follow the shape of the dose curve; as a rule, active = well fitted curve in the direction sought with a large enough effect; inconclusive = small, poorly fitted or top-dose-only effect, or another doubt; inactive = no such curve, though single readings can be large; an effect the other way counts as inactive or inconclusive.
SMILES,TCR activator,GRP78 ERSR act,Mito fusion yeast,MBNL1-CUG inh,A-T KAP1 phos,ClpP mod
COc1ccccc1NS(=O)(=O)c1cc(NC(=O)Nc2ccccc2)ccc1N1CCCCC1,7%,-4%,-1%,-13%,-5%,25µM*
Cc1c(C(=O)O)cccc1-c1ccc(/C=N/n2cnnc2)o1,9%,4%,6%,?,?,?
CN(C)c1ccc(/C=C2\CCc3cc(N)ccc32)cc1,/,2%,/,/,/,-23%
Cc1noc(C)c1C(=O)NCc1ccccc1,-1%,-3%,-2%,-12%,3%,32µM*
Cn1c(SCC(=O)NCc2ccco2)nnc1-c1cccc(NC(=O)c2ccccc2)c1,/,-6%,/,/,/,1%
CC[C@H](C)[C@H](NC(=O)[C@@H]1CCCN1C(=O)[C@H](Cc1cnc[nH]1)NC(=O)[C@@H](NC(=O)[C@H](Cc1ccc(O)cc1)NC(=O)[C@@H](NC(=O)[C@H](CCCN=C(N)N)NC(=O)CNC)C(C)C)[C@@H](C)CC)C(=O)O,/,-5%,/,/,/,/
C=CC[N+]1([C@H]2C[C@H]3[C@@H]4CC[C@H]5C[C@H](OC(C)=O)[C@@H](N6CCCCC6)C[C@]5(C)[C@H]4CC[C@]3(C)[C@H]2OC(=O)CC)CCCCC1,/,-3%,/,/,/,/
CSCC[C@H](NC(=O)[C@H](CC(C)C)NC(=O)CCNC(=O)[C@@H](NC(=O)[C@H](Cc1ccccc1)NC(=O)[C@H](CO)NC(=O)[C@@H](N)CC(=O)O)C(C)C)C(N)=O,/,1%,/,/,/,/
C#CCn1c(=NC(=O)c2ccc(S(=O)(=O)N3CCc4ccccc4C3)cc2)sc2cc(S(N)(=O)=O)ccc21,-2%[46.1 µM],-13%,-12%,?,0%,28µM*
COc1cccc2cc(C(=O)N3CCCCC3C)c(=O)oc12 (stereo unspecified),3%[46.1 µM],4%,-1%,5%,0%,4%
Cc1ccccc1CN1[C@H]2CCCC[C@@H]2OCCS1(=O)=O,/,-1%,/,/,/,-3%
COc1cccc(C(=O)NC(C)c2nnc3n2CCN(CC=C(C)C)CC3)c1 (stereo unspecified),/,-5%,/,/,/,/
Cc1sc2nc(C3CC3)nc(SCC(=O)N3CCc4ccccc4C3)c2c1C,0%,-3%,13µM*,-6%,6%,-17%
CN(c1ccc(C(=O)Nc2ccc3c(c2)n(C)c(=O)n3C)cc1)S(C)(=O)=O,2%,3%,5%,-1%,15%,25µM*
COCCNC(=O)CC(NS(=O)(=O)c1ccc(NC(C)=O)cc1)C(C)C (stereo unspecified),-1%,-3%,0%,-4%,-6%,32µM*
CN1C[C@H](C(=O)N[C@]2(C)O[C@]3(O)[C@H]4CCCN4C(=O)[C@H](Cc4ccccc4)N3C2=O)C[C@H]2c3cccc4[nH]cc(c34)C[C@@H]21,/,-5%,/,/,/,/
Cc1cc(C)c(S(=O)(=O)ON2C(=O)c3ccccc3C2=O)cc1C,-5%,-10%,-1%,0%,-4%,8.9µM*
O=[N+]([O-])c1ccc(Nc2nc(N/N=C/c3cccc(F)c3)nc(N3CCCC3)n2)cc1,8%[46.1 µM],-9%,16µM*,11%,2%,-1%
O=C(COc1ccc([N+](=O)[O-])cc1)N(Cc1ccccc1)Cc1ccccc1,3%[46.1 µM],-5%,?,15%,7%,32µM*
O=c1[nH]c2ccccc2c(=O)c2ccccc12,/,-2%,/,/,/,-3%
Cc1cccc(/C=C/c2onc(C)c2S(=O)(=O)N2CCC(C(=O)N3CCC(C)CC3)CC2)c1,-2%,-3%,-14%,-2%,2%,0%
Clc1ccc(Cn2cc3c(n2)-c2cc4ccccc4n2C3)cc1,/,-1%,/,/,/,?
COCc1cc(C)nc(N2CCCCC2)c1C#N,0%[46.1 µM],-2%,0%,-13%,-6%,22µM*
O=C(CCN1CCN(c2ccccc2F)CC1)Nc1ccccc1F,-1%,-1%,1%,-5%,-1%,16µM*
CCc1ccc(CNC(=O)c2nn(-c3ccc(C)cc3)c(=O)c3c2c2ccccc2n3C)cc1,/,-1%,/,/,/,-4%
SMILES,TCR activator,GRP78 ERSR act,Mito fusion yeast,MBNL1-CUG inh,A-T KAP1 phos,ClpP mod
COc1ccccc1N1CCN(c2nc(CNC(=O)C3CC34CCCC4)nc3ccccc23)CC1 (stereo unspecified),/,-6%,/,/,/,/
Cc1ccc(C(=O)N2CCOc3ccc(CN4CCN(Cc5ccccn5)CC4)cc3C2)cc1,/,-1%,/,/,/,/
CSc1nc(N2CCOCC2)nc2ccc(C)cc12,9%,3%,?,/,28µM*,4%
Cc1cc(C)c2cc(C#N)c(N3CCCC3)nc2c1,0%,-1%,5%,26%,5%,25µM*
CCCCCCc1cc2cc(S(=O)(=O)c3ccc(F)cc3)c(=O)oc2cc1O,4%[46.1 µM],-7%,-11%,-18%,28µM*,28µM*
COc1nc(-c2ccccc2)ccc1-c1noc(-c2cccnc2)n1,7%,-2%,15%,136%,-7%,-21%
O=C(NC1CCCCC1)[C@@H]1CC=C[C@@H]2CCN(Cc3ccc(Cl)c(Cl)c3)C(=O)[C@@H]21,/,-3%,/,/,/,-4%
c1ccc(-c2n[nH]c(-c3ccccn3)n2)nc1,4%,-3%,-6%,-1%,-7%,25µM*
Cc1ncc2c(c1CNC(=O)c1ccccc1F)CCN(C(=O)c1csc(-c3cccs3)n1)C2,/,-2%,/,/,/,/
CCN1CCc2c(C#N)c(N3CCCCC3)nc(NCc3ccccc3)c2C1,-1%,-15%,-27%,18%,/,?
Cc1cc(OCC(=O)N(Cc2ccco2)C2CCS(=O)(=O)C2)cc(C)c1Cl (stereo unspecified),3%,-5%,-2%,2%,8%,28µM*
Cc1cc(C)nc(SC2c3cccc4cccc(c34)C2NS(=O)(=O)c2ccccc2)n1 (stereo unspecified),3%,-6%,20µM*,2%,5%,2%
CSC1=C(C#N)C(C)C2=C(CC(C)(C)CC2=O)N1 (stereo unspecified),-4%,-4%,2%,13%,4%,-11%
CCc1nc(N2CCCC2)c(C#N)c2c1CCCC2,2%,-6%,-2%,2%,12%,20µM*
CCc1ccc(-c2nc3ccc(Br)cc3c(C(=O)O)c2C)s1,0%,7%,18%,438%,6%,25µM*!
CSc1nc2nccc(-c3ccc(Oc4ccccc4)cc3)n2n1,-6%,3%,28%,3%,3%,28µM*
